Results taken from PubChem BioAssay (EPA / NIEHS).
Results filed as inconclusive are left out. The source made the active and inactive calls. The calls were made as follows, unless noted: active = hit-call score of the fitted dose curve at least 0.9, where 1 is the maximum; inactive = score below 0.9.

Tests used:
[1] = read-out: Tissue Factor, F3 (gene 2152); experiment: BSK_LPS_TissueFactor: BioMAP Diversity Plus: LPS Assay for Tissue Factor Biomarker Activity (AID 2283084); settings: primary human HUVEC with PBMC; actives raise or lower the signal
Procedure, shortened: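 Compound was added to an endothelial cell/PBMC co-culture, and after 24 h tissue factor (CD142) was read by ELISA. Gain or loss of signal was fitted against a DMSO baseline, and parallel SRB staining (560 nm) tracked overt cytotoxicity.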

[2] = read-out: Tumor necrosis factor (Homo sapiens) (UniProt P01375); experiment: BSK_LPS_TNFa: BioMAP Diversity Plus: LPS Assay for Tumour Necrosis Factor alpha (TNFa) Biomarker Activity (AID 2283085); settings: primary human HUVEC with PBMC; actives raise or lower the signal;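 as to AC50: TNFa protein level quantified by ELISA in the co-culture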
Procedure, shortened: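 TNFa was quantified by ELISA in LPS-activated co-cultures of human endothelial cells and PBMC, 24 h post-dosing. Both increases and decreases versus DMSO were fitted.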

[3] = read-out: Vascular cell adhesion molecule 1 (VCAM1), VCAM1 (gene 7412); experiment: BSK_LPS_VCAM1: BioMAP Diversity Plus: LPS Assay for Vascular cell adhesion molecule 1 (VCAM1) Biomarker Activity (AID 2283086); settings: primary human HUVEC with PBMC; actives raise or lower the signal
Procedure, shortened: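 VCAM-1 quantified by ELISA in an LPS-activated co-culture of human endothelial cells and peripheral blood mononuclear cells, read 24 h post-treatment. Fitted in both directions versus DMSO; parallel SRB staining flags overt cytotoxicity.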

CD38, CD38 (gene 952) = experiment: BSK_SAg_CD38: BioMAP Diversity Plus: SAg Assay for CD38 Biomarker Activity (AID 2283087); settings: primary human HUVEC with PBMC; actives raise or lower the signal
Procedure, shortened: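 CD38 quantified by ELISA (fluorescence) in a superantigen-activated endothelial cell–PBMC co-culture at 24 h post-dose. Activity fitted in both directions relative to DMSO; parallel SRB and Alamar Blue cytotoxicity read-outs.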

CD40, CD40 (gene 958) = experiment: BSK_SAg_CD40: BioMAP Diversity Plus: SAg Assay for CD40 Biomarker Activity (AID 2283088); settings: primary human HUVEC with PBMC; actives raise or lower the signal
Procedure, shortened: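 CD40 is measured by fluorescence ELISA in an endothelial/PBMC primary human co-culture at 24 h post-dose. Fitting is bidirectional, DMSO baseline. Parallel SRB staining (560 nm) flags cytotoxicity.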

CD69, CD69 (gene 969) = experiment: BSK_SAg_CD69: BioMAP Diversity Plus: SAg Assay for CD69 Biomarker Activity (AID 2283089); settings: primary human HUVEC with PBMC; actives raise or lower the signal;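 as to AC50: cell surface CD69 protein quantified by ELISA with fluorescence detection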
Procedure, shortened: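 Values derive from bidirectional fitting relative to DMSO vehicle. Cells: umbilical vein endothelium plus peripheral blood mononuclear cells, treated 24 h before fluorescent ELISA for CD69.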

[4] = read-out: Monocyte Chemoattractant Protein-1 (MCP1), CCL2 (gene 6347); experiment: BSK_SAg_MCP1: BioMAP Diversity Plus: SAg Assay for Monocyte Chemoattractant Protein-1 (MCP1) Biomarker Activity (AID 2283090); settings: primary human HUVEC with PBMC; actives raise or lower the signal
Procedure, shortened: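 Values derive from bidirectional fitting of ELISA-measured MCP1 against DMSO controls. Readings were taken 24 h after dosing human vascular endothelial cells co-cultured with peripheral blood mononuclear cells under superantigen stimulation.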

[5] = read-out: E-selectin (Homo sapiens) (UniProt P16581); experiment: BSK_SAg_Eselectin: BioMAP Diversity Plus: SAg Assay for Eselectin Biomarker Activity (AID 2283091); settings: primary human HUVEC with PBMC; actives raise or lower the signal
Procedure, shortened: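 Cell-surface E-selectin is read by ELISA at 24 h in the SAg co-culture of HUVEC and PBMC. Curves are fitted in both directions relative to DMSO. Parallel SRB total-protein staining tracks overt toxicity.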

[6] = read-out: Monokine induced gamma interferon (MIG), CXCL9 (gene 4283); experiment: BSK_SAg_MIG: BioMAP Diversity Plus: SAg Assay for Monokine induced gamma interferon (MIG) Biomarker Activity (AID 2283092); settings: primary human HUVEC with PBMC; actives raise or lower the signal
Procedure, shortened: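 Values reflect bidirectional fitting of ELISA-measured MIG against DMSO vehicle, taken 24 h after dosing of a co-culture of human umbilical vein endothelial cells and peripheral blood mononuclear cells.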

[7] = BSK_SAg_PBMCCytotoxicity: PBMC Cytotoxicity Assessment in the BioMAP Diversity Plus: SAg Assay (AID 2283093); settings: primary human HUVEC with PBMC;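 also: PBMC viability measured as Alamar Blue reduction fluorescence at 546/580 nm; fitted both ways against DMSO so a hit may be loss or gain of signal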;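 as to AC50: PBMC superantigen activated with SEB plus TSST-1 one hour after compound addition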
Procedure, shortened: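 Alamar Blue reduction (6 h, 546/580 nm) reports PBMC cytotoxicity after 90 h superantigen activation (SEB, TSST-1; 20 ng/mL final each) with 1 h compound pre-treatment. Gain or loss of signal fitted versus DMSO.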

[8] = read-out: Interleukin-8 (IL8), CXCL8 (gene 3576); experiment: BSK_SAg_IL8: BioMAP Diversity Plus: SAg Assay for Interleukin-8 (IL8) Biomarker Activity (AID 2283094); settings: primary human HUVEC with PBMC; actives raise or lower the signal
Procedure, shortened: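 ELISA readout of IL-8 from a superantigen-activated endothelial/PBMC primary human co-culture, taken 24 h post-dosing and fitted in both directions against DMSO; parallel SRB total-protein staining flags overt cytotoxicity.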

[9] = BSK_SAg_Proliferation: Cell Proliferation Assessment in the BioMAP Diversity Plus: SAg Assay (AID 2283095); settings: primary human HUVEC with PBMC;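 also: relative cell number as total protein by SRB absorbance in sub-confluent culture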
Procedure, shortened: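 Relative cell number in the endothelial cell/PBMC co-culture was quantified at 96 h by SRB staining (0.1% SRB, 10% TCA fixation, read at 560 nm). Curves were fitted in both directions relative to DMSO baseline.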

[10] = BSK_SAg_SRB: Viability Assessment in the BioMAP Diversity Plus: SAg Assay (AID 2283096); settings: primary human HUVEC with PBMC;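 also: cells read one day after compound addition; hits may be either gain or loss of signal compared with DMSO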
Procedure, shortened: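 This overt-cytotoxicity endpoint quantifies protein in human endothelial/PBMC co-cultures at 24 h using SRB absorbance (560 nm) after trichloroacetic acid fixation. Values reflect signal change from the DMSO negative control, fitted bidirectionally.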

[11] = target: human CYP19A1, CYP19A1 (gene 1588) (UniProt P11511); experiment: NVS_ADME_hCYP19A1: NovaScreen (NVS) CYP450-related Enzyme Activity (ADME) Assay for human CYP19A1 (AID 2283098; active = hit-call score of the fitted dose curve at least 0.9, where 1 is the maximum)
Chain of human CYP19A1, CYP19A1 (gene 1588) (P11511 whole entry, looked up): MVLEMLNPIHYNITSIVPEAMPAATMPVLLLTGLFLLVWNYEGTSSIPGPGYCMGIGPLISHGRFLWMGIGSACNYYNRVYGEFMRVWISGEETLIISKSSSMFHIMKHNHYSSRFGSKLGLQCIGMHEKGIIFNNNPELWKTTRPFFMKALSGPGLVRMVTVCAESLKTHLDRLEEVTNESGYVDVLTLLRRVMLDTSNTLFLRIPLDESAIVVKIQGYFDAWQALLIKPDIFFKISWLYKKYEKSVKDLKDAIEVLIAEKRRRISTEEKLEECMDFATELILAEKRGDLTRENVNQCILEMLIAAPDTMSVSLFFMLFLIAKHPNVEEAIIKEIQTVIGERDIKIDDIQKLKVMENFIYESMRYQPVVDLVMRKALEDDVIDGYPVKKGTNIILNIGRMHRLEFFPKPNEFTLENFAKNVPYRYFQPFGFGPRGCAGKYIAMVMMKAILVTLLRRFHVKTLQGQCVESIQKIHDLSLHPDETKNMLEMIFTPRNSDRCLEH
Procedure, shortened: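 Compounds were first screened at 10 uM in duplicate against purified enzyme, with a fluorogenic substrate and fluorescence intensity detection after 0.5 h. Inhibition appears as reduced signal against acetonitrile control.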

[12] = target: human CYP1A1, CYP1A1 (gene 1543) (UniProt P04798); experiment: NVS_ADME_hCYP1A1: NovaScreen (NVS) CYP450-related Enzyme Activity (ADME) Assay for human CYP1A1 (AID 2283100; active = hit-call score of the fitted dose curve at least 0.9, where 1 is the maximum)
Chain of human CYP1A1, CYP1A1 (gene 1543) (P04798 whole entry, looked up): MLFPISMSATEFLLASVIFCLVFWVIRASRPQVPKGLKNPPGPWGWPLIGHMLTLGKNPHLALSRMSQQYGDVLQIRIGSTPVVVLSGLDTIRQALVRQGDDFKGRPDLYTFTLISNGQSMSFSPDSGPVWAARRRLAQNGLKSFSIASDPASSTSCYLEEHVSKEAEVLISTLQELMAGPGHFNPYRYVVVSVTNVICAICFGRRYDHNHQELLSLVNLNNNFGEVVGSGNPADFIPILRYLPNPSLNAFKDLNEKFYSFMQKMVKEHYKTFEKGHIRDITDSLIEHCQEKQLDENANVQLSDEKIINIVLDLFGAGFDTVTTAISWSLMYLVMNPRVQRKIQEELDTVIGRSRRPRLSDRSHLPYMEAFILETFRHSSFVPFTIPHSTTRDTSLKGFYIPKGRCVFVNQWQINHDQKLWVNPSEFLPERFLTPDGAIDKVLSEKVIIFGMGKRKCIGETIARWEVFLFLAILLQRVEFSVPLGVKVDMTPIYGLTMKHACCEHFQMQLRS
Procedure, shortened: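 Chemicals were first tested in duplicate at 10 uM, and those passing a 30% inhibition threshold were rerun as concentration series topping at 20 uM. Fluorescence read-out of recombinant enzyme turnover after 1 h, relative to acetonitrile.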

[13] = target: human CYP2B6, CYP2B6 (gene 1555) (UniProt P20813); experiment: NVS_ADME_hCYP2B6: NovaScreen (NVS) CYP450-related Enzyme Activity (ADME) Assay for human CYP2B6 (AID 2283101; active = hit-call score of the fitted dose curve at least 0.9, where 1 is the maximum)
Chain of human CYP2B6, CYP2B6 (gene 1555) (P20813 whole entry, looked up): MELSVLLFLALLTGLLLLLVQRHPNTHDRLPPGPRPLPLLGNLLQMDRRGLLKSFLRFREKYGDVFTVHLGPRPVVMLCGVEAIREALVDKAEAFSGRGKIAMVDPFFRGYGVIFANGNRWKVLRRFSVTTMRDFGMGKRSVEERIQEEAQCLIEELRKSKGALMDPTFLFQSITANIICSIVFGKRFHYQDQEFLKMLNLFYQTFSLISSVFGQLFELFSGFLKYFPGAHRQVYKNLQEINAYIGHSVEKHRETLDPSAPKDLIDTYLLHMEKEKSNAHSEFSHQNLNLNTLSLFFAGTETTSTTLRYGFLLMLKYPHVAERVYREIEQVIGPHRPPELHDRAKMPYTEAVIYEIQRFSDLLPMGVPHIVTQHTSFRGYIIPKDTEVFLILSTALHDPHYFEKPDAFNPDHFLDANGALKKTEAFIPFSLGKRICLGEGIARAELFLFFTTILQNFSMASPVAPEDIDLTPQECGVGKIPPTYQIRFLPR
Procedure, shortened: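 Compounds were first screened in duplicate at 10 uM against recombinant enzyme, with the fluorescent product measured after 1 hour. Active compounds were retested over a concentration series. Loss of fluorescence versus acetonitrile control was scored as reduced enzyme activity.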

[14] = target: human CYP2D6, CYP2D6 (gene 1565) (UniProt P10635); experiment: NVS_ADME_hCYP2D6: NovaScreen (NVS) CYP450-related Enzyme Activity (ADME) Assay for human CYP2D6 (AID 2283107; active = hit-call score of the fitted dose curve at least 0.9, where 1 is the maximum)
Chain of human CYP2D6, CYP2D6 (gene 1565) (P10635 whole entry, looked up): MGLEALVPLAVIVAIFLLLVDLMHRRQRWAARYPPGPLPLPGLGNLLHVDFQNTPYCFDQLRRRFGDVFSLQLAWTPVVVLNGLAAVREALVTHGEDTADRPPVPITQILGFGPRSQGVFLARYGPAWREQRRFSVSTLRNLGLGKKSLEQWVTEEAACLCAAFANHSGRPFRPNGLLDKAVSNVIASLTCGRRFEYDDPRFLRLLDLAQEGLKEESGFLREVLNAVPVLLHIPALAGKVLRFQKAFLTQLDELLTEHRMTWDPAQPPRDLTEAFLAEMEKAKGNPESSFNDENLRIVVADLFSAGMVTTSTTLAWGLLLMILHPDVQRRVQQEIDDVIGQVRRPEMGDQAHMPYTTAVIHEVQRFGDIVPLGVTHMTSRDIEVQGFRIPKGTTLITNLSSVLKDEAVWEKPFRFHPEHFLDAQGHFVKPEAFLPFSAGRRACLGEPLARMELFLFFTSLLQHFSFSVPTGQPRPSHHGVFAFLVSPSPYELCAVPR
Procedure, shortened: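 Fluorescence readout of recombinant CYP2D6 (insect-cell derived) activity after 1 h incubation with test chemical. Acetonitrile served as baseline, loss-of-signal direction. Single-concentration duplicate screening at 10 uM preceded concentration-response retesting.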

[15] = target: Cytochrome P450 3A4 (Homo sapiens) (UniProt P08684); experiment: NVS_ADME_hCYP3A4: NovaScreen (NVS) CYP450-related Enzyme Activity (ADME) Assay for human CYP3A4 (AID 2283110; active = hit-call score of the fitted dose curve at least 0.9, where 1 is the maximum)
Chain of Cytochrome P450 3A4 (Homo sapiens) (P08684 whole entry, looked up): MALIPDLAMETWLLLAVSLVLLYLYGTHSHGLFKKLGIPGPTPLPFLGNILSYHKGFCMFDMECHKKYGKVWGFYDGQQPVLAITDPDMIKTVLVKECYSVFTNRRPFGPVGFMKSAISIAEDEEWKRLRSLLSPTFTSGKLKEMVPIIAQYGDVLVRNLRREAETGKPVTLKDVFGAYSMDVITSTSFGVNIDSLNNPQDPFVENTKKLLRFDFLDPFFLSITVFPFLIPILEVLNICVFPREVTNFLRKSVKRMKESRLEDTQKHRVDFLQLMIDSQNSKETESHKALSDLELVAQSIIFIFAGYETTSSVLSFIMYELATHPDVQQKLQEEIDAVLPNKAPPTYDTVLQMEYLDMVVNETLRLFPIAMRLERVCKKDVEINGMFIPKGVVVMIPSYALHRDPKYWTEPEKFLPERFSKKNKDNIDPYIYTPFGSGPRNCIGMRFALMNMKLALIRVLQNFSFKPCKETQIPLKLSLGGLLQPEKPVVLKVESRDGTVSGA
Procedure, shortened: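 Activity is derived from decreased fluorescence intensity relative to acetonitrile, measured 0.33 hour after dosing insect-cell-expressed CYP3A4 in a cell-free format. Screening used 10 uM in duplicate before concentration-response follow-up.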

[16] = target: human CYP1A2, CYP1A2 (gene 1544) (UniProt P05177); experiment: NVS_ADME_hCYP1A2: NovaScreen (NVS) CYP450-related Enzyme Activity (ADME) Assay for human CYP1A2 (AID 2283102; active = hit-call score of the fitted dose curve at least 0.9, where 1 is the maximum;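 also: fluorescence from turnover of a fluorogenic substrate by recombinant insect-cell CYP1A2; potency for inhibition since loss of fluorescence marks reduced CYP1A2 activity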)
Chain of human CYP1A2, CYP1A2 (gene 1544) (P05177 whole entry, looked up): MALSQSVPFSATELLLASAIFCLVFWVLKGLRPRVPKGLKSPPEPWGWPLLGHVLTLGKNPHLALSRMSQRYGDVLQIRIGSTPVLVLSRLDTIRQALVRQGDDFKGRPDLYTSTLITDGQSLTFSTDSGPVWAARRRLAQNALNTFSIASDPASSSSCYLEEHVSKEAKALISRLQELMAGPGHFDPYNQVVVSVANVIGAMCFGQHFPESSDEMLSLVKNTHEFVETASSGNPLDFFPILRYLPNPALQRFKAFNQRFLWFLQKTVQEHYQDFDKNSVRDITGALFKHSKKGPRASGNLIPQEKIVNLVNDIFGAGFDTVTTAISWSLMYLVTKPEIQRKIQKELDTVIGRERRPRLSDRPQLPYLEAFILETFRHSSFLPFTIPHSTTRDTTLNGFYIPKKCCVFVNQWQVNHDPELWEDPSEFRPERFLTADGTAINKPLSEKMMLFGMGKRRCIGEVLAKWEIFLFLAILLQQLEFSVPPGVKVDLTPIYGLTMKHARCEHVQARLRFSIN
Procedure, shortened: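 Enzyme activity of insect-cell-expressed human CYP1A2 measured by fluorescence 0.5 h after compound addition, relative to acetonitrile. Compounds first tested in duplicate at 10 uM, actives followed up in concentration series.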

Measured: AC50

Chain of E-selectin (Homo sapiens) (P16581 whole entry, looked up): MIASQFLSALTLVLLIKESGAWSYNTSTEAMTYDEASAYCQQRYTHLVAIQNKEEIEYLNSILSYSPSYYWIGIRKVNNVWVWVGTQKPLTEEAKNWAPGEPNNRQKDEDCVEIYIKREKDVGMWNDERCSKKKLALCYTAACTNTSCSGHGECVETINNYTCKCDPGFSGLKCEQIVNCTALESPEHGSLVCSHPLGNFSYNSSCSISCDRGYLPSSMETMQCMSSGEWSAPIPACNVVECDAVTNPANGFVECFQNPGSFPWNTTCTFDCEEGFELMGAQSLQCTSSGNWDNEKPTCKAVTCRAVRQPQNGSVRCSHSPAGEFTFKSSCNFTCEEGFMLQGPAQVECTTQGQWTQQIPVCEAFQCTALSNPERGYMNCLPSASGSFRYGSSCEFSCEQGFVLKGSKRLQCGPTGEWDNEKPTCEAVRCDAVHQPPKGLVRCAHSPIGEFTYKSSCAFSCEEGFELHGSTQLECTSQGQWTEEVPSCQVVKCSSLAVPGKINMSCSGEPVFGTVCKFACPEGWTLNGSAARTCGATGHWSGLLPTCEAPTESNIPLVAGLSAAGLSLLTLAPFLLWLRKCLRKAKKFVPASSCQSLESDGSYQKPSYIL
Chain of Tumor necrosis factor (Homo sapiens) (P01375 whole entry, looked up): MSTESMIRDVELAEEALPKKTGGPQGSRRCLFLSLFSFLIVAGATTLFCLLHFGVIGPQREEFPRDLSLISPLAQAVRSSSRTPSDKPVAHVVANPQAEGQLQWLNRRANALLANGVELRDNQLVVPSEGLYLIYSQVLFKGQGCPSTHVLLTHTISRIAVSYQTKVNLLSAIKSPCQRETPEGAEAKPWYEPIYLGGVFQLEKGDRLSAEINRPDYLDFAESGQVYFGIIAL

Cc1cccc2ccccc12
not listed: [11] | [12] | [13] | [14] | [15] | [16]
inactive: all other assays above

O=C(O)Cc1cc(I)c(Oc2ccc(O)c(I)c2)c(I)c1
active: [2] 13 µM | [5] 20 µM | [9] 11.8 µM
not listed: [12] | [13] | [14] | [15] | [16]
inactive: all other assays above

CCN(Cc1cccnc1)C(=O)c1cccc(Cl)c1[C@]1(C)C(=O)N(Cc2ccc(OC)cc2OC)c2ccc(Cl)cc21
inactive: [2] | [6] | [7] | [12] | [13] | [14]
active: [1] 12.5 µM | [3] 5.26 µM | CD38, CD38 (gene 952) 8.35 µM | CD40, CD40 (gene 958) 5.55 µM | CD69, CD69 (gene 969) 7.2 µM | [4] 5.36 µM | [5] 7.27 µM | [8] 3.93 µM | [9] 7.09 µM | [10] 5.81 µM | [15] 3.58 µM

CCCCCCCCCC(=O)O
not listed: [11] | [12] | [13] | [14] | [15] | [16]
inactive: all other assays above

COc1cc(C(=O)NC2CCN(C)CC2)ccc1Nc1ncc2c(n1)N(C1CCCC1)CC(F)(F)C(=O)N2C
active: [1] 12.1 µM | [2] 15.1 µM | [3] 11.2 µM | CD38, CD38 (gene 952) 11.6 µM | CD40, CD40 (gene 958) 16.6 µM | [4] 13.9 µM | [5] 11.4 µM | [6] 14.4 µM | [7] 13.8 µM | [8] 10.2 µM | [9] 5.59 µM | [10] 18.6 µM

CC(C)(C)c1cc(/C=C2\SC(N)=NC2=O)cc(C(C)(C)C)c1O
active: [1] 25.1 µM | [2] 11.7 µM | [3] 15.6 µM | CD38, CD38 (gene 952) 12.2 µM | CD40, CD40 (gene 958) 17.4 µM | CD69, CD69 (gene 969) 20 µM | [4] 12.7 µM | [5] 7.42 µM | [6] 27.6 µM | [7] 11.1 µM | [8] 8.74 µM | [9] 7.44 µM | [10] 26.6 µM

CC/C(=C(/CC)c1ccc(O)cc1)c1ccc(O)cc1
active: [1] 29.9 µM | [2] 32.3 µM | [3] 26.8 µM | CD38, CD38 (gene 952) 19 µM | CD40, CD40 (gene 958) 17.8 µM | CD69, CD69 (gene 969) 25.1 µM | [4] 21.6 µM | [5] 8.84 µM | [6] 31.9 µM | [7] 29.1 µM | [8] 13.4 µM | [9] 11.8 µM | [10] 23.1 µM

CCCCCCCCOc1ccc(C(=O)c2ccccc2)c(O)c1
active: [1] 12.6 µM | CD38, CD38 (gene 952) 15.7 µM | CD40, CD40 (gene 958) 30.3 µM | [9] 15 µM | [10] 30.4 µM
not listed: [12] | [13] | [14] | [15] | [16]
inactive: all other assays above

Cc1cn([C@H]2C[C@H](N=[N+]=[N-])[C@@H](CO)O2)c(=O)[nH]c1=O
not listed: [11] | [12] | [13] | [14] | [15] | [16]
inactive: all other assays above

COCC(C)OCC(C)OCC(C)O (stereo not drawn)
not listed: [11] | [12] | [13] | [14] | [15] | [16]
inactive: all other assays above

Cc1ncc(CO)c(CO)c1O
not listed: [11] | [12] | [13] | [14] | [15] | [16]
inactive: all other assays above

OC12N=C(c3ccccc3)SC1Cc1cc(Cl)ccc12 (stereo not drawn)
active: [3] 10.3 µM | CD40, CD40 (gene 958) 20 µM | [7] 28.6 µM | [9] 25.4 µM | [13] 3.9 µM | [16] 0.814 µM
not listed: CD69, CD69 (gene 969) | [11] | [12] | [14] | [15]
inactive: all other assays above

O=C=NCCCCCCN=C=O
active: [9] 15.8 µM
not listed: CD69, CD69 (gene 969) | [11] | [12] | [13] | [14] | [15] | [16]
inactive: all other assays above

CC1(C)NC(=O)N(c2ccc([N+](=O)[O-])c(C(F)(F)F)c2)C1=O
active: [13] 7.49 µM | [16] 5.28 µM
not listed: CD69, CD69 (gene 969) | [11] | [12] | [14] | [15]
inactive: all other assays above
